Measured values as given in PubChem BioAssay (Tox21).
Inconclusive results are not listed. Where a call stands in place of a potency, no number is given. Activity calls are given as the source filed them. Unless noted, calls follow the shape of the dose curve; as a rule, active = well fitted cell-killing curve with a large enough effect in the repeat runs; inconclusive = weak or mixed curves; inactive = no such curve, though single readings can be large or run the other way.

System: not listed separately
Assay: qHTS assay to identify small molecule antagonists of the androgen receptor (AR) signaling pathway - cell viability counter screen (AID 743033; also: nearly all actives have a fitted effect of over 45% in size)
Settings: AR-bla HEK293 viability, CellTiter-Glo luminescence, 16 h; series mostly up to 58.5 µM

Question: For `CCCCC/C=C/CC(=O)OC`, which outcome is on record?
Answer: Its outcome is “inactive”.

Question: Which outcome does the source give for `Cc1nc2ccccc2c(=O)o1` here?
Answer: The outcome was “inactive”.

Question: For `CCN(CCO)c1cccc(C)c1`, which outcome is on record?
Answer: The outcome was “inactive”.

Question: For `FC(F)(F)/C(=N\OCC1OCCO1)c1ccc(Cl)cc1`, which outcome is on record?
Answer: Its outcome is “inactive”.

Question: With `C=CCCCCCCCCCCC` as the compound, how does the activity change, negative = cytotoxicity read?
Answer: Its activity change, negative = cytotoxicity is -0.32% [at 7.04 µM] (inactive).

Question: For `CCCCCCCCCCCCCC(=O)OC`, which outcome is on record?
Answer: The outcome was “inactive”.

Question: With `NC(Cc1c[nH]c2ccccc12)C(=O)O` (centres undefined) as the compound, how does the outcome read?
Answer: The outcome was “inactive”.

Question: Which outcome does the source give for `CNC(=O)C(c1ccccc1)c1ccccc1` here?
Answer: Its outcome is “inactive”.

Question: Which outcome does the source give for `Cc1nc(C)nc(N2C[C@@H](C)N(c3ccnc([C@@H](C)O)n3)[C@@H](C)C2)n1` here?
Answer: The outcome was “inactive”.

Question: With `O=C(O)c1ccccc1C(=O)Nc1ccc(S(=O)(=O)Nc2nccs2)cc1` as the compound, how does the outcome read?
Answer: The outcome was “inactive”.

Question: With `C[C@H](CCC(=O)NCC(=O)O)[C@H]1CC[C@H]2[C@@H]3[C@H](O)C[C@@H]4C[C@H](O)CC[C@]4(C)[C@H]3C[C@H](O)[C@]12C` as the compound, how does the outcome read?
Answer: The outcome was “inactive”.

Question: With `COc1ccc(/C=N/NC(=O)c2ccncc2)cc1OC` as the compound, how does the outcome read?
Answer: The outcome was “inactive”.

Question: Which outcome does the source give for `C=CCOc1cc(Cl)ccc1C(=O)NCCN(CC)CC` here?
Answer: The outcome was “inactive”.

Question: With `CCCCCCCC[Si](OCC)(OCC)OCC` as the compound, how does the outcome read?
Answer: Its outcome is “inactive”.

Question: Which outcome does the source give for `O=C1c2ccccc2-c2ccccc21` here?
Answer: Its outcome is “inactive”.

Question: Which outcome does the source give for `CC(C)COC(=O)/C=C/c1ccccc1` here?
Answer: The outcome was “inactive”.

Question: With `O=C1OC(=O)c2cc(Oc3ccc4c(c3)C(=O)OC4=O)ccc21` as the compound, how does the outcome read?
Answer: Its outcome is “inactive”.

Question: For `Nc1cc(C(=O)O)ccc1Cl`, which outcome is on record?
Answer: The outcome was “inactive”.

Question: Which outcome does the source give for `CCc1nccnc1C` here?
Answer: The outcome was “inactive”.

Question: Which outcome does the source give for `CC(=O)OCCCc1ccccc1` here?
Answer: Its outcome is “inactive”.

Question: Which outcome does the source give for `CC(C)COC(=O)CCCCC(=O)OCC(C)C` here?
Answer: Its outcome is “inactive”.

Question: Which outcome does the source give for `CCN1CN(CC)CN(CC)C1` here?
Answer: Its outcome is “inactive”.

Question: For `CCS(=O)(=O)CCn1c([N+](=O)[O-])cnc1C`, which outcome is on record?
Answer: The outcome was “inactive”.

Question: Which outcome does the source give for `CC(C)=CC(C)(C)C` here?
Answer: Its outcome is “inactive”.

Question: With `OC[C@@H](O)[C@H](O)[C@@H](O)[C@@H](O)CO` as the compound, how does the outcome read?
Answer: Its outcome is “inactive”.

Question: Which outcome does the source give for `CCC(=O)OCCC(C)CCC=C(C)C` (centres undefined) here?
Answer: The outcome was “inactive”.

Question: With `CCCCCCCCC(=O)OCC` as the compound, how does the outcome read?
Answer: The outcome was “inactive”.

Question: For `FC(F)(F)c1ccc(Cl)cc1Cl`, which outcome is on record?
Answer: The outcome was “inactive”.

Question: With `O=c1cc(O)c(Cl)c[nH]1` as the compound, how does the outcome read?
Answer: The outcome was “inactive”.

Question: With `CC(=O)c1ccc(OCC(=O)N2CCCCC2)cc1` as the compound, how does the outcome read?
Answer: The outcome was “inactive”.

Question: Which outcome does the source give for `COc1ccc(NS(=O)(=O)c2ccc(N)cc2)nn1` here?
Answer: Its outcome is “inactive”.

Target: Androgen receptor (Homo sapiens) (UniProt P10275)
Sequence (P10275 whole entry, looked up): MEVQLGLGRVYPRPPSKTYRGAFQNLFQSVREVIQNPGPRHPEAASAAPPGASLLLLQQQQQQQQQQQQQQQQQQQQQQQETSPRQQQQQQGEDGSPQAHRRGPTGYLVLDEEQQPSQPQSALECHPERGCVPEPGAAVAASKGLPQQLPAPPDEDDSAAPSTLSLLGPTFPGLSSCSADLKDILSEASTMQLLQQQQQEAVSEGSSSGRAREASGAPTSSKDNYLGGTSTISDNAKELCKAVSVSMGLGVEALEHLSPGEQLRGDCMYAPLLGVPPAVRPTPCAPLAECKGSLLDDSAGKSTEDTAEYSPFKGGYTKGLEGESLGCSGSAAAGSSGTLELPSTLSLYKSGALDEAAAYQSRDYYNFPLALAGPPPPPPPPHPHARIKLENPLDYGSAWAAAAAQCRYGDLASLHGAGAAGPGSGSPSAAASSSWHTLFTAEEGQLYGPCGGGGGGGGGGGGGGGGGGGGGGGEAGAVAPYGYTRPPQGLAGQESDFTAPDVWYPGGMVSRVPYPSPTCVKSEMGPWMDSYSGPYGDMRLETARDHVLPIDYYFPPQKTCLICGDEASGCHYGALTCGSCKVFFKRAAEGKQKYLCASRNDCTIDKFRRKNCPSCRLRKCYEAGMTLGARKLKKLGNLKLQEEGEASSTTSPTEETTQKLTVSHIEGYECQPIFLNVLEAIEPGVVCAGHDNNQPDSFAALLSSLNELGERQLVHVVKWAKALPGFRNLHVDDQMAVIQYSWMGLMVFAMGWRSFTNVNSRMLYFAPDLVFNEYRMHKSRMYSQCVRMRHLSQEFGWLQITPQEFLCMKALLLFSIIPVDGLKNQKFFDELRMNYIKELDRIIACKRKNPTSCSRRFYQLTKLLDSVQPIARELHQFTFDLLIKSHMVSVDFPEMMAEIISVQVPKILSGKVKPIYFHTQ
Assay: qHTS assay to identify small molecule antagonists of the androgen receptor (AR) signaling pathway (AID 743035; active = well fitted inhibition curve with a large enough effect in the signal ratio in the repeat runs, not every such curve was filed as active; the % refers to the signal ratio; also: potency is read from the fitted curve at half-maximal effect)
Settings: HEK293 AR-UAS-bla, R1881-stimulated, beta-lactamase FRET, 16 h; series mostly up to 58.5 µM
Outline: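 Antagonism is scored as loss of R1881-driven beta-lactamase reporter expression in HEK293 cells carrying the reporter under a UAS element, after 16 h co-treatment at 37C and a 2 h room-temperature FRET substrate read.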

Question: Which activity change, negative = inhibition does the source give for `C=CCCCCCCCCCCC` here?
Answer: The activity change, negative = inhibition was -3.92% [at 7.04 µM] (inactive).

Question: With `CCCCCCCCCCCCCC(=O)OC` as the compound, how does the Potency read?
Answer: Its Potency is “inactive”.

Question: Which Potency does the source give for `O=C(O)c1ccccc1C(=O)Nc1ccc(S(=O)(=O)Nc2nccs2)cc1` here?
Answer: Its Potency is “inactive”.

Question: For `COc1ccc(/C=N/NC(=O)c2ccncc2)cc1OC`, which Potency is on record?
Answer: The Potency was “inactive”.

Question: For `O=C(CN1CCN(Cc2ccc3c(c2)OCO3)CC1)N1c2ccccc2Sc2ccccc21`, which Potency is on record?
Answer: The Potency was 26.8 µM (active).

Question: For `O=C1c2ccccc2-c2ccccc21`, which Potency is on record?
Answer: Its Potency is “inactive”.

Question: For `O=C1OC(=O)c2cc(Oc3ccc4c(c3)C(=O)OC4=O)ccc21`, which Potency is on record?
Answer: Its Potency is “inactive”.

Question: With `Nc1cc(C(=O)O)ccc1Cl` as the compound, how does the Potency read?
Answer: Its Potency is “inactive”.
